# Results filed as inconclusive are left out. Some compounds were tested as several samples or in several runs, with calls that do not always agree. Activity calls are given as the source filed them. Rule for the calls, unless noted: active = hit-call score of the fitted dose curve at least 0.9, where 1 is the maximum; inactive = score below 0.9.
# Experiments:
# [1] = read-out: Monokine induced gamma interferon (MIG), CXCL9 (gene 4283); assay: BSK_3C_MIG: BioMAP Diversity Plus: 3C Assay for Monokine induced gamma interferon (MIG) Biomarker Activity (AID 2283021); conditions: primary human endothelial cells (HUVEC); actives raise or lower the signal;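 for AC50: MIG protein level measured by immunoassay in the treated endothelial cultures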
# Method in brief: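 Endothelial primary cells (human umbilical vein) are dosed with test chemical in the 3C system. MIG levels are measured by ELISA at 24 h and fitted in both directions relative to DMSO.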
# [2] = BSK_3C_SRB: Viability Assessment in the BioMAP Diversity Plus: 3C Assay (AID 2283023); conditions: primary human endothelial cells (HUVEC);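 note: fitted both ways against DMSO so a hit may be signal rise or drop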
# Method in brief: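 Human umbilical vein endothelial cells in the 3C system, treated 24 h. Total protein measured by 0.1% sulforhodamine B staining after 10% TCA fixation, read at 560 nm; bidirectional fit versus DMSO.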
# [3] = BSK_3C_Vis: BioMAP Diversity Plus: 3C Assay for Morphology Visualization (AID 2283025); conditions: primary human endothelial cells (HUVEC);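 note: fitted both ways so gain or loss versus DMSO counts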
# Method in brief: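 Morphology read by light microscopy serves as a background control for the multiplexed 3C assay in human umbilical vein endothelial cells, taken 24 h after dosing, with DMSO as the negative control and bidirectional curve fitting.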
# [4] = read-out: Pselectin, SELP (gene 6403); assay: BSK_4H_Pselectin: BioMAP Diversity Plus: 4H Assay for Pselectin Biomarker Activity (AID 2283026); conditions: primary human endothelial cells (HUVEC); actives raise or lower the signal
# Method in brief: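 Endothelial primary cells (human umbilical vein) are dosed, incubated 24 h, and assayed for surface P-selectin by ELISA; responses in either direction are fitted relative to the DMSO negative control.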
# [5] = BSK_4H_SRB: Viability Assessment in the BioMAP Diversity Plus: 4H Assay (AID 2283027); conditions: primary human endothelial cells (HUVEC);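 note: cells exposed to compound for 24 h before staining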;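 for AC50: curves fitted both ways versus DMSO so AC50 may be loss or gain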
# Method in brief: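 HUVEC, 24 h post-dose; 10% TCA fix, 0.1% SRB stain, A560 nm. Total protein = overt cytotoxicity, parallel to biomarker read. Bidirectional fit vs DMSO baseline.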
# [6] = BSK_BE3C_SRB: Viability Assessment in the BioMAP Diversity Plus: BE3C Assay (AID 2283028); conditions: primary human bronchial epithelial cells;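 for AC50: fitted both ways so AC50 may mark signal gain or loss versus DMSO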
# Method in brief: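 Human bronchial epithelial primary cells in confluent culture, 24 h after chemical dosing; total protein by 0.1% SRB staining after 10% TCA fixation, read at 560 nm. Bidirectional fitting versus DMSO baseline.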
# [7] = read-out: Thrombomodulin, THBD (gene 7056); assay: BSK_3C_Thrombomodulin: BioMAP Diversity Plus: 3C Assay for Thrombomodulin Biomarker Activity (AID 2283029); conditions: primary human endothelial cells (HUVEC); actives raise or lower the signal
# Method in brief: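 Endothelial cells from umbilical vein are dosed with test chemical and incubated 24 h. Thrombomodulin is then quantified by ELISA, with DMSO serving as negative control and activity baseline.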
# [8] = read-out: Urokinase-type plasminogen activator receptor (uPAR), PLAUR (gene 5329); assay: BSK_4H_uPAR: BioMAP Diversity Plus: 4H Assay for Urokinase-type plasminogen activator receptor (uPAR) Biomarker Activity (AID 2283030); conditions: primary human endothelial cells (HUVEC); actives raise or lower the signal
# Method in brief: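 Human umbilical vein endothelial cells in the 4H system, 24 h after chemical dosing. Cell-surface uPAR measured by ELISA, fitted in both directions versus DMSO; cytotoxicity checked by SRB total protein in parallel cultures.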
# [9] = read-out: Vascular endothelial growth factor receptor 2 (Homo sapiens) (UniProt P35968); assay: BSK_4H_VEGFRII: BioMAP Diversity Plus: 4H Assay for Vascular endothelial growth factor receptor 2 (VEGFR2) Biomarker Activity (AID 2283031); conditions: primary human endothelial cells (HUVEC); actives raise or lower the signal;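 for AC50: cell-surface VEGFR2 protein level quantified by ELISA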
# Method in brief: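 Primary human umbilical vein endothelial cells (4H system), 24 h exposure; cell-surface VEGFR2 measured by ELISA. Bidirectional fitting versus DMSO; cytotoxicity checked in parallel by SRB total-protein staining.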
# [10] = read-out: Human Leukocyte Antigen - DR isotype (HLADR), HLA-DRA (gene 3122); assay: BSK_BE3C_HLADR: BioMAP Diversity Plus: BE3C Assay for Human Leukocyte Antigen - DR isotype (HLADR) Biomarker Activity (AID 2283032); conditions: primary human bronchial epithelial cells; actives raise or lower the signal
# Method in brief: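 Chemicals are dosed onto BE3C bronchial epithelial cultures of human origin and left 24 h. HLA-DR is then measured by ELISA, and the endpoint is fitted in both directions using DMSO as the activity baseline.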
# [11] = read-out: Vascular cell adhesion molecule 1 (VCAM1), VCAM1 (gene 7412); assay: BSK_4H_VCAM1: BioMAP Diversity Plus: 4H Assay for Vascular cell adhesion molecule 1 (VCAM1) Biomarker Activity (AID 2283033); conditions: primary human endothelial cells (HUVEC); actives raise or lower the signal;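 for outcome: cell-surface VCAM-1 protein measured by ELISA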
# Method in brief: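 Chemicals are added to primary human umbilical vein endothelial cells. After 24 h, VCAM-1 levels are measured by ELISA. Values come from bidirectional fitting referenced to DMSO.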
# [12] = read-out: Interferon-gamma inducible Protein 10 (IP10), CXCL10 (gene 3627); assay: BSK_BE3C_IP10: BioMAP Diversity Plus: BE3C Assay for Interferon-gamma inducible Protein 10 (IP10) Biomarker Activity (AID 2283034); conditions: primary human bronchial epithelial cells; actives raise or lower the signal
# Method in brief: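 IP-10 quantified by ELISA serves as the endpoint. Cells: primary human bronchial epithelium, read 24 h after compound addition. Activity is derived by bidirectional fitting with DMSO as negative control.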
# [13] = read-out: Transforming growth factor beta 1 (TGFb1), TGFB1 (gene 7040); assay: BSK_BE3C_TGFb1: BioMAP Diversity Plus: BE3C Assay for Transforming growth factor beta 1 (TGFb1) Biomarker Activity (AID 2283036;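 for outcome: TGF-b1 protein level measured by ELISA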); conditions: primary human bronchial epithelial cells; actives raise or lower the signal
# Method in brief: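 Bronchial epithelial primary cells are treated with test chemical, then TGF-b1 is quantified by ELISA after 24 hours. Values derive from bidirectional fitting against DMSO, with cytotoxicity checked by SRB staining in parallel cultures.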
# [14] = read-out: Plasminogen activator inhibitor-1 (PAI1), SERPINE1 (gene 5054); assay: BSK_BE3C_PAI1: BioMAP Diversity Plus: BE3C Assay for Plasminogen activator inhibitor-1 (PAI1) Biomarker Activity (AID 2283037); conditions: primary human bronchial epithelial cells; actives raise or lower the signal
# Method in brief: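 Values derive from bidirectional fitting against DMSO baseline of PAI-1 levels, measured by ELISA in human bronchial epithelial cells 24 h after compound addition.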
# [15] = read-out: urokinase plasminogen activator (uPA), PLAU (gene 5328); assay: BSK_BE3C_uPA: BioMAP Diversity Plus: BE3C Assay for urokinase plasminogen activator (uPA) Biomarker Activity (AID 2283038); conditions: primary human bronchial epithelial cells; actives raise or lower the signal;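 for outcome: uPA protein level quantified by ELISA in cell cultures; uPA read one day after compound addition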
# Method in brief: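 Primary human bronchial epithelial cells, uPA measured by ELISA 24 h after dosing. Bidirectional change relative to DMSO; cytotoxicity checked in parallel cultures by sulforhodamine B total-protein staining.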
# [16] = read-out: Urokinase-type plasminogen activator receptor (uPAR), PLAUR (gene 5329); assay: BSK_BE3C_uPAR: BioMAP Diversity Plus: BE3C Assay for Urokinase-type plasminogen activator receptor (uPAR) Biomarker Activity (AID 2283039); conditions: primary human bronchial epithelial cells; actives raise or lower the signal;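 for outcome: cells exposed to compound for one day before measurement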
# Method in brief: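 Steps: dose human primary bronchial epithelial cells, incubate 24 h, measure uPAR by ELISA, then fit gain- or loss-of-signal response bidirectionally relative to DMSO.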
# [17] = read-out: Interleukin-6 (IL6), IL6 (gene 3569); assay: BSK_CASM3C_IL6: BioMAP Diversity Plus: CASM3C Assay for Interleukin-6 (IL6) Biomarker Activity for (AID 2283040); conditions: primary human coronary artery smooth muscle cells; actives raise or lower the signal
# [18] = target: human Vitamin D Receptor (VDR), VDR (gene 7421) (UniProt P11473); assay: ATG_VDR_TRANS: Attagene TRANS-FACTORIAL HepG2 Assay for human Vitamin D Receptor (VDR) (AID 2283022; active = hit-call score of the fitted dose curve at least 0.9, where 1 is the maximum)
# Chain of human Vitamin D Receptor (VDR), VDR (gene 7421) (P11473 whole entry, looked up, the tested form may be a part): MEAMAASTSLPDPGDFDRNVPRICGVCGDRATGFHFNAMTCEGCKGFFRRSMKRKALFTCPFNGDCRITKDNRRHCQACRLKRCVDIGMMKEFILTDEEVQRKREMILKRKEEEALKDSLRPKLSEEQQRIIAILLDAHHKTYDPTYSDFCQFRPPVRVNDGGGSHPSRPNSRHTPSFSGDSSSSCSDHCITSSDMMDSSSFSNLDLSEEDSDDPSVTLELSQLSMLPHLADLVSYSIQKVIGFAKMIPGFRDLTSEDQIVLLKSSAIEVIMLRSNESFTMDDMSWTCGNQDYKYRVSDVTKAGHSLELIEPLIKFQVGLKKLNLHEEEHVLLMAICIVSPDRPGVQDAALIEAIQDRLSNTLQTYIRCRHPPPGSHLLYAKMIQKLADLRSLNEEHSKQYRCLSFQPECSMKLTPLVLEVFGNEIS
# Method in brief: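 HepG2 cells were transiently transfected with GAL4-UAS reporter units and a chimeric VDR-Gal4 construct, then dosed for 24 hours. Reporter mRNA was quantified by RT-PCR, fluorescent labeling, HpaI digestion and capillary electrophoresis; gain of signal analysed vs DMSO.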
# [19] = read-out: Matrix Metallopeptidase 1 (MMP1), MMP1 (gene 4312); assay: BSK_BE3C_MMP1: BioMAP Diversity Plus: BE3C Assay for Matrix Metallopeptidase 1 (MMP1) Biomarker Activity (AID 2283024); conditions: primary human bronchial epithelial cells; actives raise or lower the signal
# Method in brief: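 MMP1 signal, measured by ELISA after a 24 h chemical exposure of human primary bronchial epithelial cells, is analysed with bidirectional fitting using DMSO as negative control.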
# [20] = read-out: Monokine induced gamma interferon (MIG), CXCL9 (gene 4283); assay: BSK_BE3C_MIG: BioMAP Diversity Plus: BE3C Assay for Monokine induced gamma interferon (MIG) Biomarker Activity (AID 2283035); conditions: primary human bronchial epithelial cells; actives raise or lower the signal;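 for outcome: MIG protein measured by ELISA in BE3C cultures after 24 h of dosing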
# Method in brief: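 Dose cells (human primary bronchial epithelial), incubate 24 h, quantify MIG by ELISA, then fit concentration–response in both directions relative to DMSO control.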
compound,measurement,setting,value
CCCCC(CC)C(=O)O (stereo unspecified),outcome,[1],inactive
same,outcome,[2],inactive
same,outcome,[3],inactive
same,outcome,[4],inactive
same,outcome,[5],inactive
same,outcome,[6],inactive
same,outcome,[7],inactive
same,outcome,[8],inactive
same,outcome,[9],inactive
same,outcome,[10],inactive
same,outcome,[11],inactive
same,outcome,[12],inactive
same,outcome,[13],inactive
same,outcome,[14],inactive
same,outcome,[15],inactive
same,outcome,[16],inactive
same,outcome,[17],inactive
Oc1c(Cl)ccc(Cl)c1Cl,outcome,[18],inactive
CCCCCCOC(=O)c1ccc(O)cc1,outcome,[18],inactive
CCCCCc1ccc(O)cc1,AC50,[1],34.6 µM (active)
same,AC50,[2],14.5 µM (active)
same,AC50,[3],12.1 µM (active)
same,AC50,[4],13.3 µM (active)
same,AC50,[5],15.8 µM (active)
same,AC50,[6],26 µM (active)
same,AC50,[7],11.7 µM (active)
same,AC50,[8],20 µM (active)
same,outcome,[9],inactive
same,AC50,[10],27.2 µM (active)
same,AC50,[11],24.9 µM (active)
same,AC50,[12],16.6 µM (active)
same,AC50,[13],20 µM (active)
same,AC50,[14],20 µM (active)
same,AC50,[15],27.2 µM (active)
same,AC50,[16],30.5 µM (active)
same,AC50,[17],20 µM (active)
NC(=NCCCCCCN=C(N)/N=C(\N)Nc1ccc(Cl)cc1)/N=C(\N)Nc1ccc(Cl)cc1,AC50,[1],9.77 µM (active)
same,AC50,[2],4.85 µM (active)
same,AC50,[19],3.14 µM (active)
same,AC50,[4],4.81 µM (active)
same,AC50,[5],4.85 µM (active)
same,AC50,[6],4.74 µM (active)
same,AC50,[7],6.15 µM (active)
same,AC50,[8],4.47 µM (active)
same,AC50,[9],4.47 µM (active)
same,AC50,[10],3.83 µM (active)
same,AC50,[11],5.68 µM (active)
same,AC50,[12],4.26 µM (active)
same,AC50,[20],11.9 µM (active)
same,outcome,[13],inactive
same,AC50,[14],1.46 µM (active)
same,AC50,[15],3.31 µM (active)
same,AC50,[16],3.1 µM (active)
same,AC50,[17],7.19 µM (active)
CCOC=O,outcome,[18],inactive
O=C(CCCN1CCC(O)(c2ccc(Cl)cc2)CC1)c1ccc(F)cc1,outcome,[1],inactive
same,AC50,[2],17.4 µM (active)
same,AC50,[3],9.8 µM (active)
same,outcome,[4],inactive
same,AC50,[5],9.78 µM (active)
same,outcome,[6],inactive
same,outcome,[7],inactive
same,AC50,[8],10.9 µM (active)
same,outcome,[9],inactive
same,outcome,[10],inactive
same,AC50,[11],20 µM (active)
same,outcome,[12],inactive
same,outcome,[13],inactive
same,outcome,[14],inactive
same,outcome,[15],inactive
same,outcome,[16],inactive
same,outcome,[17],inactive
C=CC(=C)CC/C=C(\C)CCC=C(C)C,outcome,[1],inactive
same,outcome,[2],inactive
same,outcome,[3],inactive
same,outcome,[4],inactive
same,outcome,[5],inactive
same,outcome,[6],inactive
same,outcome,[7],inactive
same,outcome,[8],inactive
same,outcome,[9],inactive
same,outcome,[10],inactive
same,outcome,[11],inactive
same,outcome,[12],inactive
same,outcome,[13],inactive
same,outcome,[14],inactive
same,outcome,[15],inactive
same,outcome,[16],inactive
same,outcome,[17],inactive
CCCCCCCCCCCC[N+](C)(C)CCCCCCCCCCCC,outcome,[18],inactive
O=P(O)(O)CCC(F)(F)C(F)(F)C(F)(F)C(F)(F)C(F)(F)C(F)(F)F,outcome,[1],inactive
same,outcome,[2],inactive
same,outcome,[4],inactive
same,outcome,[5],inactive
same,outcome,[6],inactive
same,AC50,[7],22.7 µM (active)
same,outcome,[7],inactive
same,outcome,[8],inactive
same,outcome,[9],inactive
same,outcome,[10],inactive
same,outcome,[11],inactive
same,AC50,[12],3.21 µM (active)
same,outcome,[12],inactive
same,outcome,[14],inactive
same,outcome,[15],inactive
same,outcome,[16],inactive
same,outcome,[17],inactive
O=C1NS(=O)(=O)c2ccccc21,outcome,[1],inactive
same,outcome,[2],inactive
same,outcome,[3],inactive
same,AC50,[4],5.01 µM (active)
same,outcome,[4],inactive
same,outcome,[5],inactive
same,outcome,[6],inactive
same,outcome,[7],inactive
same,outcome,[8],inactive
same,outcome,[9],inactive
same,outcome,[10],inactive
same,outcome,[11],inactive
same,outcome,[12],inactive
same,outcome,[20],inactive
same,outcome,[13],inactive
same,outcome,[14],inactive
same,outcome,[15],inactive
same,outcome,[16],inactive
same,outcome,[17],inactive
